Records with an inconclusive call do not appear. Where a structure was tested more than once in an assay, its records may differ in their call. The source made the active and inactive calls. The calls were made as follows, unless noted: active = hit-call score of the fitted dose curve at least 0.9, where 1 is the maximum; inactive = score below 0.9.
Experiments:
[1] = CCTE_Mundy_HCI_Cortical_Synap_Neur_Matur_NeuriteCount: CCTE's Synaptogenesis and Neurite Maturation Assay in rat cortical cells for Neurite Count, Mundy Lab (AID 2284222);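 as to outcome: exposure from day 7 to day 12 in vitro with readout at day 12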
Procedure, shortened: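 Rat cortical neurons, 96-well; AraC DIV 5; chemical + media change DIV 7; end DIV 12. Fix PFA/Hoechst, anti-MAP2 + anti-synaptophysin IF. HCI neurite count vs DMSO baseline.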

[2] = CCTE_Mundy_HCI_Cortical_Synap_Neur_Matur_CellBodySpotCount: CCTE's Synaptogenesis and Neurite Maturation Assay in rat cortical cells for Cell Body Spot Count, Mundy Lab (AID 2284223)
Procedure, shortened: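 Read-out: cell body-associated synaptophysin puncta per neuron, imaged after MAP2, synaptophysin and Hoechst staining. Rat cortical cells, AraC DIV 5, chemical dosing DIV 7, fixation DIV 12. Activity fitted in positive direction relative to DMSO baseline.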

[3] = CCTE_Mundy_HCI_hNP1_Pro_ResponderAvgInten: CCTE's Proliferation Assay in human neuroprogenitor cells, Mundy Lab (AID 2284224; active = hit-call score of the fitted dose curve at least 0.9, where 1 is the maximum;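 also: human neural progenitor cells hNP1 derived from WA09 embryonic stem cells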)
Procedure, shortened: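 Human neuroprogenitors (hNP1, WA09 lineage) receive test chemical after 40 to 44 hours of attachment. A four-hour BrdU pulse begins twenty hours later, followed by fixation and high content imaging; signal is referenced to DMSO controls.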

[4] = UKN4_HCS_LUHMES_cell_viability: Viability Assessment in the University of Konstanz (UKN) Leist Lab Neurite Outgrowth Assay in human LUHMES cells (UKN4) (AID 2284232)
Procedure, shortened: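 LUHMES precursors differentiated 2 days, replated at 30000 cells/well without cAMP/GDNF, then compound-treated 24 h. Viability from Hoechst H-33342 and calcein-AM live staining (30 min) by high-content fluorescence imaging; bidirectional fit versus DMSO.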

[5] = CCTE_Mundy_HCI_Cortical_NOG_NeuronCount: CCTE's Neurite Outgrowth Assay in rat cortical cells for Neuron Count, Mundy Lab (AID 2284236; active = hit-call score of the fitted dose curve at least 0.9, where 1 is the maximum;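 also: neurons counted by imaging betaIII-tubulin and Hoechst stained cortical cells; cells exposed to compound for about 48 hours before fixation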)
Procedure, shortened: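 Read-out: neuron number by high-content imaging of betaIII-tubulin (Alexa Fluor-488) and Hoechst-labelled rat primary cortical cells.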

[6] = CCTE_Mundy_HCI_Cortical_NOG_BPCount: CCTE's Neurite Outgrowth Assay in rat cortical cells for Branch Point Count, Mundy Lab (AID 2284237);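 as to AC50: branch points counted about two days after chemical exposure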
Procedure, shortened: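 Measured 50.33 h after dosing, this morphology endpoint uses rat primary cortical cultures labelled for betaIII-tubulin. Branch points are quantified by high-content imaging, with DMSO as negative control and baseline.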

[7] = CCTE_Mundy_HCI_hNP1_CellTiter: CCTE's Cell Titer-Glo 2 Assay in human neuroprogenitor cells for Viability, Mundy Lab (AID 2284241; active = hit-call score of the fitted dose curve at least 0.9, where 1 is the maximum;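 as to AC50: a hit is a drop in ATP luminescence versus DMSO meaning reduced viability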)
Procedure, shortened: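 Measures ATP content in human neural progenitors derived from WA09 embryonic cells. Read-out at 26.5 hours after dosing, with DMSO serving as the negative control and baseline.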

[8] = TAMU_PeakParms_SingleDonor1434_QT: Texas A&M University (TAMU) 1.5-hr Human Induced Pluripotent Stem Cell (iPSC)-derived Cardiomyocytes Calcium (Ca+2) Flux Assay for Cardiotoxicity: QT (decay-rise ratio) (AID 2284235; active = hit-call score of the fitted dose curve at least 0.9, where 1 is the maximum)
Procedure, shortened: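 iPSC-derived cardiomyocytes (single donor 1434) dosed at 0.2, 1, 10, 100 uM final in 0.5% DMSO, 90 min at 37C. Ca2+ flux fluorescence decay/rise ratio; EC05 (5% increase versus DMSO) as POD, excluding beat-arrest and severe-notch data.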

[9] = TAMU_HCS_1.5hr_SingleDonor1434_Cytotoxicity: Cytotoxicity Assessment using High-content Screening (HCS) Fluorescent Imaging for the Texas A&M University (TAMU) 1.5-hr Human Induced Pluripotent Stem Cell (iPSC)-derived Cardiotoxicity Assay (AID 2284234; active = hit-call score of the fitted dose curve at least 0.9, where 1 is the maximum)
Procedure, shortened: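 Human iPSC-derived cardiomyocytes dosed at 0.2, 1, 10, 100 uM final (0.5% DMSO) for 90 min at 37 C. Hoechst 33342-stained nuclei counted by 10x high-content imaging; POD is EC10, a 10% drop in total cell count versus DMSO.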

[10] = CCTE_Mundy_HCI_hN2_NOG_NeuriteLength: CCTE's Neurite Outgrowth Assay in human hN2 cells for Neurite Length, Mundy Lab (AID 2284220; active = hit-call score of the fitted dose curve at least 0.9, where 1 is the maximum)
Procedure, shortened: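 Using βIII-tubulin immunofluorescence and Hoechst nuclear counterstain, this component quantifies neurite length in hNP1-derived neurons.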

[11] = CCTE_Mundy_HCI_hN2_NOG_NeuronCount: CCTE's Neurite Outgrowth Assay in human hN2 cells for Neuron Count, Mundy Lab (AID 2284221; active = hit-call score of the fitted dose curve at least 0.9, where 1 is the maximum)
Procedure, shortened: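 Read-out is the number of betaIII-tubulin-positive neurons imaged by automated high-content analysis, with DMSO as negative control.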

With `CC(C)N(C(=O)COc1nnc(C(F)(F)F)s1)c1ccc(F)cc1` the outcome [1] was “inactive”, the outcome [2] was “inactive” and the outcome [3] was “inactive”. The outcome [4] was “inactive”, the outcome [5] was “inactive” and the outcome [6] was “inactive”. The outcome [7] was “inactive”.
For `CN1CSC(=S)N(C)C1`, the outcome [8] was “inactive”.
For `CNC(=O)CSP(=S)(OC)OC`, the AC50 [1] was 50 µM (active), the outcome [1] was “inactive” and the outcome [2] was “inactive”. For the same compound, the outcome [3] was “inactive”, the outcome [6] was “inactive” and the outcome [7] was “inactive”.
For `CC[C@H](C)[C@H]1O[C@]2(C=C[C@@H]1C)C[C@@H]1C[C@@H](C/C=C(\C)[C@@H](O[C@H]3C[C@H](OC)[C@@H](O[C@H]4C[C@H](OC)[C@@H](O)[C@H](C)O4)[C@H](C)O3)[C@@H](C)/C=C/C=C3\CO[C@@H]4[C@H](O)C(C)=C[C@@H](C(=O)O1)[C@]34O)O2` (tested in a mixture with another compound), the AC50 [1] was 1.59 µM (active), the AC50 [2] was 1.75 µM (active) and the AC50 [3] was 1.45 µM (active). The AC50 [5] was 13.3 µM (active), the AC50 [6] was 8.26 µM (active) and the AC50 [7] was 3.34 µM (active).
In the case of `O=[N+]([O-])/N=C1\NCCN1Cc1ccc(Cl)nc1`, the outcome [1] is reported as “inactive”, the outcome [2] is reported as “inactive” and the outcome [3] is reported as “inactive”. The outcome [4] was “inactive”, the outcome [6] was “inactive” and the outcome [7] was “inactive”.
For `O=S1OCC2C(CO1)C1(Cl)C(Cl)=C(Cl)C2(Cl)C1(Cl)Cl` (stereo not drawn), the outcome [1] was “inactive”, the AC50 [2] was 23.4 µM (active) and the AC50 [3] was 23 µM (active). For the same compound, the AC50 [4] was 18.7 µM (active), the outcome [9] was “inactive” and the outcome [8] was “inactive”. The AC50 [5] was 25.2 µM (active), the AC50 [6] was 21.4 µM (active) and the AC50 [7] was 12 µM (active).
With `CCOCN(C(=O)CCl)c1c(C)cccc1CC` the AC50 [9] was 81.6 µM (active).
With `COP(=O)(OC)OC=C(Cl)Cl` the outcome [10] was “inactive”, the AC50 [11] was 0.355 µM (active) and the outcome [1] was “inactive”. The outcome [2] was “inactive”, the outcome [3] was “inactive” and the outcome [5] was “inactive”. For the same compound, the AC50 [6] was 70 µM (active), the outcome [6] was “inactive” and the outcome [7] was “inactive”.
For `CC1(c2ccc(Oc3ccccc3)cc2)OC(=O)N(Nc2ccccc2)C1=O` (stereo not drawn), the AC50 [1] was 59 µM (active), the AC50 [2] was 79.9 µM (active) and the outcome [3] was “inactive”. The AC50 [5] was 23.8 µM (active), the AC50 [6] was 50 µM (active) and the AC50 [7] was 10.9 µM (active).
In the case of `CCC(C)(C)C(=O)OC1=C(c2ccc(Cl)cc2Cl)C(=O)OC12CCCCC2`, the outcome [1] is reported as “inactive”, the outcome [2] is reported as “inactive” and the outcome [3] is reported as “inactive”. For the same compound, the outcome [4] was “inactive”, the outcome [6] was “inactive” and the outcome [7] was “inactive”.
For `COP(=S)(OC)Oc1ccc([N+](=O)[O-])cc1`, the outcome [1] was “inactive”, the outcome [2] was “inactive” and the outcome [4] was “inactive”. The AC50 [5] was 2.98 µM (active), the AC50 [6] was 23.2 µM (active) and the outcome [7] was “inactive”.

Reference: PubChem BioAssay (EPA / NIEHS)
